# DT40 TDP1 CPT: DT40-hTDP1 cell growth loss with CPT | Potency, µM (series often up to 46.2 µM), without a hit: top-dose activity change, negative = growth inhibition, usual class: inhibitors | chicken DT40 Tdp1-/-;hTDP1 cells + 20 nM CPT, ATP luminescence, 48 h | 420,000 compounds, 12% hits | AID 686979; note: potency is the fitted concentration of half-maximal effect; nearly all actives have a fitted effect of over 55% in size
#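 Chicken DT40 Tdp1-/- cells stably complemented with human TDP1 were seeded at 400 cells/well in medium containing 20 nM camptothecin, exposed to pin-transferred compounds, and grown at 37 °C for at least 48 hr. Viability was read as ATP luminescence.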
# IL-1B inflam inh: inflammasome signaling inhibition, IL-1 beta readout; THP-1 LPS/ATP IL-1B secretion, AlphaLISA, 16 h; active compounds read low; activity change, % at 57.5 µM; 360,000 compounds, 4.7% hits; AID 743279; in the data active = activity change below about -50%; inconclusive = mostly about -30% to -49%
#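 Secreted IL-1B measured by AlphaLISA bead assay after 16 h compound exposure of THP-1 cells; compounds (final up to 57.5 uM) added 1 h before LPS (250 ng/mL) and ATP (1.25 mM) stimulation; lower signal means less secretion.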
# ELG1 repair inh: ELG1-dependent DNA repair inhibition. HEK293T ELG1-luciferase reporter, luminescence, 16 h; DNA damage induced by 5-fluorouridine. Potency, µM (doses to about 46.1 µM), for inactives: at the highest dose activity change, negative = inhibition, actives largely listed as inhibitors. 330,000 compounds, 2.3% hits; note: potency is the fitted concentration of half-maximal effect; nearly all actives have a fitted effect of over 55% in size
#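 DMSO vehicle served as the neutral condition. Each well held 2,000 cells given 5-fluorouridine plus compound; after 16 hr at 37 °C/5% CO2, ONE-Glo was added and luciferase measured 30 min later.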
# TDP1 inh: TDP1 (human) enzyme inhibition; Q9NUW8; recombinant TDP1, AlphaScreen DNA substrate cleavage; Potency, µM (top dose mostly 130 µM), for inactives: at the highest dose activity change, negative = inhibition, most hits filed as inhibitors; 350,000 compounds, 0.28% hits; AID 485290; note: potency is the fitted concentration of half-maximal effect; nearly all actives have a fitted effect of over 40% in size
# Target sequence (Q9NUW8 whole entry, looked up): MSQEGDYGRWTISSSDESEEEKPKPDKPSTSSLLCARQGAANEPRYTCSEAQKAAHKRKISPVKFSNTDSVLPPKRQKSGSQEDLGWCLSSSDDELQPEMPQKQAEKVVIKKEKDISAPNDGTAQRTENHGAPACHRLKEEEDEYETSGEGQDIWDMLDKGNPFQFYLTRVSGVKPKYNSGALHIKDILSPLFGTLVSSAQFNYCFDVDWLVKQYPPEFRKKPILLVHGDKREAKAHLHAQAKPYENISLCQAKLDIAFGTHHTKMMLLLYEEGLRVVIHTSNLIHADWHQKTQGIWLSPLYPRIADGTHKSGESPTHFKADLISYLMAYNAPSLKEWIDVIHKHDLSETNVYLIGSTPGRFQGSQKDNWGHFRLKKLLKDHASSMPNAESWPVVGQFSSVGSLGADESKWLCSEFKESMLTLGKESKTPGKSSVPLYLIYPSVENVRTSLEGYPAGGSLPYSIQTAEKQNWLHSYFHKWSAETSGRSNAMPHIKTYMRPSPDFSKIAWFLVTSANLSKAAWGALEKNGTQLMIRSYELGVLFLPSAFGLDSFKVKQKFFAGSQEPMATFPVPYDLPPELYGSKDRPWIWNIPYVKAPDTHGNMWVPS
#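 Tdp1 1 nM final; 15 min RT w/ cpd; substrate 15 nM, 5 min; beads 10 ug/ml, 10 min; AlphaScreen read. Neg ctrl: no enzyme.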
# Giardia kill: kills Giardia lamblia | 340,000 compounds, 0.15% hits | Giardia lamblia trophozoite viability | activity change, % at 7.66 µM, hits read low; in the data active = activity change below about -80%; inconclusive = between about -30% and that limit;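 note: parasites exposed to compound for two days anaerobically before the ATP read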
#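 ATP-content bioluminescence gauges trophozoite survival. Cells (100/well) receive compound and incubate anaerobically for 48 hrs at 37 deg C; detection reagent follows for 15-30 min at room temperature.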
# DT40 TDP1 no CPT: qHTS for Inhibitors of human tyrosyl-DNA phosphodiesterase 1 (TDP1): qHTS in cells in absence of CPT; Potency, µM (top dose mostly 46.2 µM), without a hit: at the highest dose activity change, negative = growth inhibition, actives largely listed as inhibitors; DT40 Tdp1-/- hTDP1 cells, no CPT, ATP luminescence, 48 h; 420,000 compounds, 15% hits; note: potency is the fitted concentration of half-maximal effect; nearly all actives have a fitted effect of over 55% in size
#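 Chicken DT40 Tdp1-/- cells stably complemented with human TDP1 were seeded at 400 cells/well with DMSO in place of 20 nM camptothecin. After compound pinning, cells grew at least 48 hr at 37 °C; viability read by CellTiter-Glo luminescence.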
# Active calls of the source: *; ? = inconclusive; . = not tested or not shown; [ ] = another dose, or the depositor's remark. Sampled rows, rich in hits. Any-hit rate of the full collection: about 19%. Unless noted, calls come from the whole dose curve; as a rule, active = well fitted curve in the direction sought with a large enough effect; inconclusive = small, poorly fitted or top-dose-only effect, or another doubt; inactive = no such curve, though single readings can be large; an effect the other way counts as inactive or inconclusive. % is set by controls: 0 for no effect and ±100 for the full control effect.
SMILES,DT40 TDP1 CPT,IL-1B inflam inh,ELG1 repair inh,TDP1 inh,Giardia kill,DT40 TDP1 no CPT
CCCNS(=O)(=O)c1ccc(CCC(=O)Nc2ccc3c(c2)OCCO3)cc1,-6.8%,-13.6,-2.4%,5.3%,0.6,-2.0%
O=C(NCc1cccnc1)C1CCN(S(=O)(=O)c2cc(Cl)ccc2Cl)CC1,7.31µM*,37.2,?,1.4%,1.8,?
COC(=O)\C(C(C)=O)=C(/C=C/C=C/C=C/N(C)C)N(C)C,?,10.3,0.2%,3.16µM*,1.1,20.6µM*
Cc1cccc(C)c1NC(=O)CN1CCN(c2ccc(C(F)(F)F)cn2)CC1,14.6µM*,6.0,.,.,.,11.6µM*
COc1ccc(CN2CCC(C(=O)NC(C)c3cccc4ccccc34)CC2)cc1 (stereo unspecified),?,-21.4,.,.,.,?
CCCC(C)NC(=O)Cc1ccccc1 (stereo unspecified),-3.8%,-10.8,-8.7%,-2.9%,-2.9,-9.7%
O=C(CP(=O)(c1ccccc1)c1ccccc1)N/N=C/c1cc(Br)cc(Br)c1O,14.6µM*,65.4,-5.2%,7.9%,10.1,14.6µM*
COc1ccc(-c2coc3cc(OC)cc(O)c3c2=O)cc1,-23.6%,-11.0,?,1.9%,-8.3,-25.4%
CC(C)CC1NC(=O)c2ccc(Cl)cc2-n2c1nc1ccc(Cl)cc1c2=O (stereo unspecified),.,.,17.9%,0.1%,.,.
COc1ccc(C2C(O)C(c3c[nH]c4ccccc34)=NN2C(=O)CCl)cc1 (stereo unspecified),0.326µM*,-99.4*,8.2µM*,9.0%,8.8,0.581µM*
CC(=O)c1c(C)oc2ccc(N(C(C)=O)S(=O)(=O)c3ccc(Cl)c([N+](=O)[O-])c3)cc12,?,-117.3*,?,6.6%,-26.6,?
COc1cccc(C(=O)NCCSc2c(-c3ccc(F)cc3)[nH]c3ccccc23)c1OC,16.4µM*,.,.,8.8%,.,13µM*
CCN(CC)c1ccc(CNS(=O)(=O)c2cc3c(cc2C)NC(=O)CO3)cc1,?,.,.,2.7%,.,?
COC(=O)c1ccc(Nc2ncnc3c2nc2n3CCCC2)cc1,?,.,.,1.2%,.,?
Cn1cc(Br)c(C(=O)Nc2ncc(Br)s2)n1,-7.3%,3.4,?,2.7%,-7.0,-26.0%
CCOC(=O)CSc1nc2ccc(Nc3nc(N4CCOCC4)nc(N4CCOCC4)n3)cc2s1,?,17.1,?,-4.9%,2.2,20.6µM*
COc1ccc(C=C2Cc3ccccc3C2=O)cc1,-11.2%,18.4,.,.,.,?
FC(F)(F)c1nc2ccccc2n2c(-c3ccc(Cl)cc3Cl)nnc12,20.6µM*,-4.0,-1.9%,2.9%,5.6,20.6µM*
COc1ccc(C(=O)/C=C/c2ccc(OC)cc2OC)c(O)c1,?,-13.5,?,6.4%,12.6,?
Cc1nn(-c2ccccc2)c(C)c1/C=N/NC(=O)c1cc(-c2cccc3ccccc23)n[nH]1,?,-15.1,16.4µM*,5.7%,38.3,16.4µM*
CCCc1ccc(OCc2ccc(C(=O)Nc3ccccc3C(=O)OC)o2)cc1,?,.,.,-3.2%,.,?
O=[N+]([O-])c1ccc(N/N=C/c2cccnc2)cc1,5.8µM*,-16.6,18.5%,.,-16.7,6.51µM*
Cc1ccc(-c2nc(C)c(CCNS(=O)(=O)c3ccccc3F)s2)cc1,.,.,.,5.5%,.,.
COc1cc(C(O)c2nc(-c3cc4ccccc4o3)cs2)ccc1F (stereo unspecified),20.6µM*,-5.8,.,.,.,23.1µM*
CC(OC(=O)c1oc2ccccc2c1COc1ccccc1)C(N)=O (stereo unspecified),?,2.4,16.0%,7.7%,-5.1,-18.9%
SMILES,DT40 TDP1 CPT,IL-1B inflam inh,ELG1 repair inh,TDP1 inh,Giardia kill,DT40 TDP1 no CPT
Nc1cc(-c2ccccc2)nn1S(=O)(=O)c1ccc(F)cc1,29.1µM*,-13.8,?,1.0%,-14.6,14.6µM*
Cc1cc(C)cc(NC(=O)c2sc3nc4n(c(=O)c3c2C)N=C(c2ccc(F)cc2)CS4)c1,-17.4%,.,.,3.4%,.,-25.9%
CCOCC(=O)Nc1nnc(COc2ccc(Cl)cc2)s1,16.4µM*,-15.4,0.3%,5.0%,10.6,23.1µM*
CCCCC1=CC2=CC(=O)C(C)(OC(=O)CC)C(=O)C2=CN1Cc1ccc2c(c1)OCO2 (stereo unspecified),?,35.2,-0.5%,4.4%[21 µM],-22.6,14.6µM*
COC(=O)C1=C(C(=O)OC)[C@@H]2N(Cc3ccccc3)c3ccccc3[C@@]23C[C@@H](C(=O)OC)N(S(=O)(=O)c2ccc([N+](=O)[O-])cc2)C3=N1,.,.,.,10.1%[21 µM],.,.
CCn1c2ccccc2c2cc(CN3CCN(S(=O)(=O)Cc4ccccc4)CC3)ccc21,?,33.9,-19.4%,-2.7%,-29.9,14.6µM*
COCCn1c(C)cc(C(=O)COc2ccc(N(C)S(=O)(=O)c3ccc(C)cc3)cc2)c1C,18.4µM*,1.5,?,3.9%,-16.0,?
CC1(C)CC(=O)C2=C(C1)Nc1[nH]n(-c3ccccc3)c(=O)c1C2c1ccc2c(c1)OCO2 (stereo unspecified),7.31µM*,-7.2,16.0%,8.8%,4.9,5.17µM*
CC(C)CC1C(=O)N(Cc2cn(CCC3OCCCO3)nn2)CCS(=O)(=O)N1Cc1ccc(-c2ccc(F)cc2)cc1 (stereo unspecified),?,2.1,.,.,.,?
Cc1c(C)c2c(OCC(=O)NCc3cccnc3)cc3c(c2oc1=O)CCC(C)(C)O3,-4.5%,11.0,-4.7%,.,?,-9.8%
CCCCn1c(SCc2ccccc2C)nc2ccsc2c1=O,?,.,.,-1.5%,.,?
COc1ccc(-c2nc3cnc(N4CCOCC4)nc3n(CCc3ccccc3)c2=O)cc1,-3.9%,.,.,.,.,17.7%
CC1(C)C=Cc2c(c3c(c4c(=O)c(-c5ccc(O)cc5)coc24)OC(C)(C)CC3)O1,18.4µM*,?,?,7.2%,4.5,25.9µM*
COc1ccccc1NS(=O)(=O)c1cccc(C(=O)NC2CCN(Cc3ccccc3)CC2)c1,?,?,-2.1%,-0.3%,-0.5,23.1µM*
COc1ccc2cc(-c3[nH]ncc3CN3CCCCO3)ccc2c1,?,6.8,?,0.0%,10.0,?
COCOCCn1cc(CN2CCS(=O)(=O)N(Cc3ccc(-c4ccc(Cl)cc4)cc3)C(CC(C)C)C2=O)nn1 (stereo unspecified),?,4.9,.,.,.,23.1µM*
COC(=O)[C@@H]1CCCN1C(=O)CCc1nnc(CCC2CCCCC2)o1,-21.2%,7.6,?,3.6%,12.8,-25.5%
Cc1ccc(CN2CCN(Cc3ccc4cccc(F)c4n3)CC2CCO)cc1 (stereo unspecified),-8.1%,17.5,?,.,7.3,-1.3%
CCOC(=O)c1c(NC(=O)c2cc3ccccc3c(=O)o2)sc2c1CCC(C(C)(C)C)C2 (stereo unspecified),8.5%,.,.,-2.1%,.,6.6%
Cc1cccc(C(=O)NCCN2CCN(c3ccccc3)CC2)c1,-8.7%,-13.3,1.5%,6.7%,12.9,-18.6%
O=C(COC(=O)c1ccccc1)NC1CCCCCC1,-8.3%,11.5,13.5%,-0.5%,5.8,-15.4%
CC(=O)Nc1ccc(C(C#N)=Cc2ccc(N(C)CCC#N)cc2)cc1,?,-29.9,.,.,.,14.6µM*

# Compound activity: PubChem, National Center for Advancing Translational Sciences (NCATS)
